Unmarked numbers belong to inactive results. Records with an inconclusive call do not appear. Active and inactive are the calls of the source. Unless noted, calls come from the whole dose curve; as a rule, active = well fitted curve in the direction sought with a large enough effect in the repeat runs; inconclusive = weak or mixed curves; inactive = no such curve, though single readings can be large; an effect the other way counts as inactive or inconclusive.

Assay [1] can be described thus: qHTS assay for small molecule agonists of the p53 signaling pathway (AID 651631; calls by dose curve; note: nearly all actives have a fitted effect of over 15% in size; note: potency is the fitted concentration of half-maximal effect). The essentials:
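p53RE-bla HCT-116 cells; compounds 16 h, 37 °C; LiveBLAzer B/G FRET substrate 2 h RT; fluorescence intensity read-out, qHTS format.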

A short description of assay [2]: qHTS assay for small molecules that induce genotoxicity in human embryonic kidney cells expressing luciferase-tagged ATAD5 (AID 651632). Note: nearly all actives have a fitted effect of over 15% in size. A digest of the protocol:
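Reporter cells (HEK293T) express luciferase-tagged ATAD5, a protein that accumulates after DNA damage. Treat 16 hr at 37C/5% CO2, add Amplite, wait 30 min at RT, and read luminescence.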

The nature of assay [3]: qHTS assay for small molecule agonists of the p53 signaling pathway - cell viability (AID 651633; calls by dose curve; note: nearly all actives have a fitted effect of over 30% in size; note: potency is the fitted concentration of half-maximal effect). A digest of the protocol: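 p53RE-bla cells were treated with compound for 16 hours at 37 C. Cytotoxicity was then measured as CellTiter-Glo luminescence after 30 min at room temperature.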
Assay [4] in a line: qHTS assay for small molecule disruptors of the mitochondrial membrane potential - cell viability (AID 720634; calls by dose curve;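 note: human HepG2 liver cancer cells; series mostly up to about 83 µM; nearly all actives have a fitted effect of over 20% in size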). The essentials: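 Measuring cytotoxicity alongside mitochondrial potential, the screen quantified ATP by luminescence in HepG2 cells after 1 hr compound incubation and a 30 min room-temperature CellTiter-Glo step.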
Assay [5] in a line: qHTS assay for small molecule disruptors of the mitochondrial membrane potential (AID 720635). Note: potency is the fitted concentration of half-maximal effect. The essentials:
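HepG2 cells exposed to compound 1 hr at 37C, then Mito-MPS dye 30 min. Ratio read of aggregate (540/590 nm) versus monomer (490/535 nm) fluorescence.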

Assay [6] in a line: qHTS assay to test for compound auto fluorescence at 590 nm (red) in HepG2 cells (AID 720674). A digest of the protocol: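 Fluorescence at 590 nm emission following 540 nm excitation was recorded from HepG2 wells one hour after compound transfer, with DMSO-only wells as vehicle and Rose Bengal sodium equivalency as the scale.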
The nature of assay [7]: qHTS assay to test for compound auto fluorescence at 535 nm (green) in HepG2 cells (AID 720675).
Assay [8] is described as follows: qHTS assay to test for compound auto fluorescence at 460 nm (blue) in HEK293 cells (AID 720678). A digest of the protocol: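 Cells were seeded and left to adhere for 4-5 hr at 37C. Compounds were then pin-transferred. After an overnight incubation at 37C under 5% CO2, intrinsic fluorescence at 405/460 nm was measured and referenced to triamterene.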
The nature of assay [9]: qHTS assay to test for compound auto fluorescence at 535 nm (green) in HEK293 cells (AID 720680).
Assay [10] can be described thus: qHTS assay to test for compound auto fluorescence at 460 nm (blue) in HEK293 cell free culture (AID 720681). A digest of the protocol: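 Compounds were added to cell-free DMEM with 10% FBS and fluorescence read directly. The blue channel used 405 nm excitation and 460 nm emission, with triamterene as the reference fluorophore.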
A short description of assay [11]: qHTS assay to test for compound auto fluorescence at 535 nm (green) in HEK293 cell free culture (AID 720682). A digest of the protocol:
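Cell-free medium (DMEM, 10% FBS) receives compound or DMSO by pintool. Plate read directly at Ex 485/Em 535 nm. Signal converted to fluorescein equivalency.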

A short description of assay [12]: qHTS assay to test for compound auto fluorescence at 590 nm (red) in HEK293 cell free culture (AID 720683). A digest of the protocol:
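Cell-free wells of DMEM with 10% FBS received compound, and intrinsic fluorescence was read at excitation/emission 540/590 nm. Values expressed as equivalence to Rose Bengal sodium.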

Assay [13] is described as follows: qHTS assay to test for compound auto fluorescence at 590 nm (red) in HepG2 cell free culture (AID 720684). A digest of the protocol:
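Compounds are added to culture medium (MEM, 10% FBS) lacking cells, then fluorescence is read at excitation 540 nm, emission 590 nm, with Rose Bengal sodium as the equivalency standard.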

Assay [14] in a line: qHTS assay to test for compound auto fluorescence at 460 nm (blue) in HepG2 cell free culture (AID 720685). The essentials:
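Compound (23 nL) or DMSO pinned into cell-free MEM with 10% FBS; blue fluorescence read at 405/460 nm excitation/emission, expressed as auto-fluorescence equivalency to triamterene.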

A short description of assay [15]: qHTS assay to test for compound auto fluorescence at 535 nm (green) in HepG2 cell free culture (AID 720686).
Assay [16] is described as follows: qHTS assay to test for compound auto fluorescence at 460 nm (blue) in HepG2 cells (AID 720687). The essentials: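 HepG2 cells in MEM with 10% FBS, attached overnight at 37 C, were exposed to compound or DMSO for 1 hr at 37 C, 5% CO2. Blue fluorescence was read at 405/460 nm, with triamterene as reference fluorophore.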
Assay [17] has as its target Glucocorticoid receptor (Homo sapiens) (UniProt P04150). The experiment in a line: qHTS assay to identify small molecule agonists of the glucocorticoid receptor (GR) signaling pathway (AID 720691; active = well fitted activation curve with a large enough effect in the signal ratio in the repeat runs, not every such curve was filed as active; the % refers to the signal ratio). The essentials:
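Reporter read-out: fluorescence intensity following 2 h room-temperature LiveBLAzer B/G FRET substrate loading. Prior step: GR-bla HeLa cells held 4 h, then treated 18 h at 37 C.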

Assay [18] can be described thus: qHTS assay for small molecules that induce genotoxicity in human embryonic kidney cells expressing luciferase-tagged ATAD5 - cell viability (AID 651634; calls by dose curve; note: nearly all actives have a fitted effect of over 25% in size). The essentials:
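Seeding of 2,000 HEK293T ATAD5-luciferase cells per well preceded pin-tool compound transfer. Plates sat 15.5 hr at 37C under 5% CO2, then fluorescence was read after 30 min with CellTiter-Fluor.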

A short description of assay [19]: qHTS assay to test for compound auto fluorescence at 590 nm (red) in HEK293 cells (AID 720679). The essentials: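 Each well held 2,000 HEK293 cells in medium containing 10% dialyzed FBS. Following 4-5 hr attachment at 37C, 23 nL test compound or DMSO was added; plates sat overnight, and red fluorescence (540/590nm) was recorded.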
The target in assay [20] is Glucocorticoid receptor (Homo sapiens) (UniProt P04150). The experiment in a line: qHTS assay to identify small molecule antagonists of the glucocorticoid receptor (GR) signaling pathway (AID 720692; active = well fitted inhibition curve with a large enough effect in the signal ratio in the repeat runs, not every such curve was filed as active; the % refers to the signal ratio). A digest of the protocol:
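Dexamethasone (5 nM final) stimulated a stably integrated GRE-beta-lactamase reporter in HeLa cells during 18 h co-incubation with compounds; signal was quantified as fluorescence intensity of B/G FRET substrate after 2 h.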

Glucocorticoid receptor (Homo sapiens), sequence (P04150 whole entry, looked up): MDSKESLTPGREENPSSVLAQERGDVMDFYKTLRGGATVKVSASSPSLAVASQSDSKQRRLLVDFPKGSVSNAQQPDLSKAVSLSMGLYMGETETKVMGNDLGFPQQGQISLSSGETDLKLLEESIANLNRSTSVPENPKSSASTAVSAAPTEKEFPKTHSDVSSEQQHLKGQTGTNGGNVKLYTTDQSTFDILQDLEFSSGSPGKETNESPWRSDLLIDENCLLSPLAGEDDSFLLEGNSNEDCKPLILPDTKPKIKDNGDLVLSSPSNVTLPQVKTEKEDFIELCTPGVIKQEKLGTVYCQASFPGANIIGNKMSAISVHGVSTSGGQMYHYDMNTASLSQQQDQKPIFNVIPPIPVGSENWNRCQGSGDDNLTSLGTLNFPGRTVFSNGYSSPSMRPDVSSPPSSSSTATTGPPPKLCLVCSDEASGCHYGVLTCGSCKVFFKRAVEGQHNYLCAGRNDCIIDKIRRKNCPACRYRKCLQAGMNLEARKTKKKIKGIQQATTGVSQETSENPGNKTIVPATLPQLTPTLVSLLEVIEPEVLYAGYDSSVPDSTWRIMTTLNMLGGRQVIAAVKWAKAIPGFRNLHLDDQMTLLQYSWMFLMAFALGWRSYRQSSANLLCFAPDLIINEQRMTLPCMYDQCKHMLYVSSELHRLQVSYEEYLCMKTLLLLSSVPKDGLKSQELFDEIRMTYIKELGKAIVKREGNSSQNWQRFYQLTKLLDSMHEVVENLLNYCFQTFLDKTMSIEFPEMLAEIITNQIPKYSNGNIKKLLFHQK

Turning to `Cc1ccc(C(C)(C)O)cc1`, the Potency entry in assay [1], in [2], in assay [3], in assay [4], in assay [5] and in assay [8] was “inactive” in each case. Further, the Potency entry in [10], in assay [14], in assay [16] and in assay [17] was “inactive” in each case. Moreover, the compound was classed as inactive in assay [6], in [7], in assay [9], in [11], in [12] and in assay [13]. For the same compound, in [15], the compound was called inactive.

As for `CCCCCCNC(=O)n1cc(F)c(=O)[nH]c1=O`, the results for the Potency in [1] and in assay [3] were 1.5 µM (active) and 0.668 µM (active), respectively. For the same compound, the Potency entry in assay [18], in assay [4], in [8], in assay [10], in assay [14] and in [16] was “inactive” throughout. The Potency entry in assay [17] is “inactive”. Moreover, the compound was classed as inactive in [6], in [19], in assay [9], in assay [11], in assay [12] and in assay [13]. Also, the compound was called inactive in assay [15].

For `O=C(CCc1ccc(O)cc1)c1c(O)cc(O)cc1O`, the Potency in [1] is 70.1 µM (active); in assay [5], 3.13 µM (active). The Potency entry in assay [2], in [3], in [8], in [10], in assay [14] and in assay [16] was “inactive” throughout. The call in assay [19], in assay [9], in assay [11], in [12], in assay [13] and in assay [15] was inactive.

Turning to `c1ccc(C[n+]2cccc3ccccc32)cc1`, the Potency entry in assay [2], in assay [3], in assay [18], in assay [4], in assay [8] and in assay [10] was “inactive” throughout. In addition, the Potency entry in assay [14], in assay [16], in [17] and in [20] was “inactive” in each case. Moreover, the result in [6], in assay [7], in [19], in assay [9], in [11] and in [12] was inactive. Besides, the call in assay [13] and in [15] was inactive.

As to `CCc1ccccc1`, the Potency result in [2], in [3], in [18], in [4], in assay [5] and in assay [8] was “inactive” in each case. Moreover, the Potency result in [10], in assay [14], in assay [16], in [17] and in assay [20] was “inactive” each time. The compound was classed as inactive in [6], in assay [19], in [9], in assay [11], in assay [12] and in assay [13]. For the same compound, the compound was classed as inactive in [15].

For `CC(CN(C)C)C(C)(O)Cc1ccc(Cl)cc1` (configuration not stated), the Potency entry in assay [2], in assay [3], in assay [18], in [4], in assay [5] and in assay [8] was “inactive” each time. Also, the Potency entry in assay [10], in assay [14], in [16], in assay [17] and in assay [20] was “inactive” in each case. The compound was classed as inactive in assay [6], in [7], in assay [9], in assay [11], in assay [12] and in [13]. Further, in assay [15], the compound was called inactive.

`CCCCCC#CC(=O)OC`: the Potency result in [2], in assay [3], in assay [18], in [4], in assay [5] and in [8] was “inactive” in each case. Besides, the Potency entry in assay [10], in [14] and in assay [16] was “inactive” in each case. The outcome in [6], in [7], in [9], in assay [11], in [12] and in [13] was inactive. In [15], the compound was called inactive.

For the origin of these results see PubChem BioAssay (Tox21).
